Reference: PubChem BioAssay
Activity calls are given as the source filed them.

What was measured:
[1] = molecular target: Albumin (Bos taurus) (UniProt P02769); test: compounds binding labelled BSA control protein – biochemical, small-molecule microarray, Alexa647 label, 635/667 nm fluorescence, artefact control for SMM control protein annotation, profiling panel (AID 1118); conditions: BSA-A647 binding, fluorescence 635 nm, higher = more signal;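 also: score merges 667 nm emission intensity and signal-to-noise per printed compound spot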
[2] = probe aXIP binding to arrayed compounds – biochemical, NeuroSMM set, 635/667 nm fluorescence, primary screen (AID 1119); conditions: small-molecule microarray, higher = more signal, called active from +8 up or from −8 down;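 also: probe is the protein aXip251-270 applied at 1 µg/mL to compound-printed slides; binding of probe to printed compounds measured as 667 nm fluorescence plus signal to noise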
[3] = probe aNOTCH3 binding on compound microarray – biochemical, small-molecule microarray, 635/667 nm fluorescence, primary screen (AID 1120); conditions: higher = more signal;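 also: probe is a biotin-tagged antibody raised against NOTCH3 rather than NOTCH3 protein; score merges spot fluorescence near 667 nm with spot signal to noise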
[4] = probe aNOTCH2 binding on compound microarray – biochemical, small-molecule microarray, 635/667 nm fluorescence, primary screen (AID 1121); conditions: higher = more signal;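 also: score merges feature fluorescence read at 667 nm with its signal to noise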
[5] = molecular target: Carbonic anhydrase 2 (Homo sapiens) (UniProt P00918); test: compounds binding carbonic anhydrase 2 – biochemical, small-molecule microarray, Alexa647-labelled CAII, profiling panel (AID 1122); conditions: CAII-A647 binding fluorescence, higher = more signal
[6] = COS7 lysate on small-molecule microarray, probe aHis, 635 nm (AID 1123); conditions: COS7 cell lysate, fluorescence, higher = more signal;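 also: z-score combines 667nm fluorescence intensity with signal-to-noise per printed compound spot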
[7] = probe aLAP1 signal on lysate-treated microarray – cell lysate, small-molecule microarray, COS7 lysate, primary screen (AID 1124); conditions: probe aLAP1, fluorescence, higher = more signal;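 also: lysate comes from COS7 cells expressing LAP1 and is applied at 0.3 µg/mL; score merges spot fluorescence near 667 nm with signal-to-noise over triplicate slides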
[8] = test system: Sam68 (KHDRBS1); test: compounds binding KHDRBS1 protein – biochemical, small-molecule microarray, 635 nm fluorescence, primary screen (AID 1125); conditions: higher = more signal;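 also: score merges 667 nm channel intensity with signal to noise over triplicate slides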
[9] = test system: Chordin-like protein 2 (CHRDL2); test: compounds binding chordin-like 2 – biochemical, small-molecule microarray, 635 nm fluorescence, primary screen (AID 1126); conditions: fluorescence 635 nm, higher = more signal;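 also: printed compound slides probed with Chrdl2 protein at 4 µg/mL for 1 h at 4 C; score merges 667 nm emission intensity with signal to noise over three replicate slides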
[10] = molecular target: Concanavalin-A (Canavalia ensiformis) (UniProt P02866); test: compounds binding concanavalin A lectin – biochemical, small-molecule microarray, Alexa647 label, 635 nm, artefact control for SMM control protein annotation, primary screen (AID 1127); conditions: ConA-A647 binding fluorescence, higher = more signal;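 also: z combines 667 nm emission intensity with signal-to-noise across three replicate slides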
Chain of Concanavalin-A (Canavalia ensiformis) (P02866 whole entry, looked up): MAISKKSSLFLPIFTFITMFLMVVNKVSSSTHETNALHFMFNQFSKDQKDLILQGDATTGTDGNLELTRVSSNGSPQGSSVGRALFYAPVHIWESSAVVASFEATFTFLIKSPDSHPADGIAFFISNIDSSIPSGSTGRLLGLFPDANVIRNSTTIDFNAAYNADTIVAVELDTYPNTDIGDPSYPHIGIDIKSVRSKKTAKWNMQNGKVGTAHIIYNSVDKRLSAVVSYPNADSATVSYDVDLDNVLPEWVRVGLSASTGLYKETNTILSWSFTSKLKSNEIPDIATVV

Chain of Albumin (Bos taurus) (P02769 whole entry, looked up): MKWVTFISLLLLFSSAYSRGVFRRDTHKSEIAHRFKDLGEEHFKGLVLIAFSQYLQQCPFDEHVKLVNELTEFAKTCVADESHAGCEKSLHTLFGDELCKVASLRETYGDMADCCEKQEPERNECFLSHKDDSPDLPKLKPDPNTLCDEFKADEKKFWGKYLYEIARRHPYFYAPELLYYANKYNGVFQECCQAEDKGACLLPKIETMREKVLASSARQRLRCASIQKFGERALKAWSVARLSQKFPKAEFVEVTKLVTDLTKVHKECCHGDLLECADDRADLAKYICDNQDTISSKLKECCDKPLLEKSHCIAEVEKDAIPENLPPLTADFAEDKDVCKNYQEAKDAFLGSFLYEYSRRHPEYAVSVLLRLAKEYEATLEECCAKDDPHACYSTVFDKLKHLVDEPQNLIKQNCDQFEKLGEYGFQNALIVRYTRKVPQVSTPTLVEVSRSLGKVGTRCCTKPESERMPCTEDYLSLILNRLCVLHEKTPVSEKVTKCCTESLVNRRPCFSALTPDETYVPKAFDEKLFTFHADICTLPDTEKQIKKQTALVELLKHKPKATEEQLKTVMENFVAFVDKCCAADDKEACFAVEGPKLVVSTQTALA

Row | Structure (SMILES) | composite z-score [1] | composite Z-score [2] | composite z-score [3] | composite z-score [4] | composite z-score [5] | composite z-score [6] | composite z-score [7] | composite z-score [8] | composite z-score [9] | composite z-score [10]
1 | COCCOC(=O)N1C(=O)[C@@]2(c3cc(C#CCC(C(=O)OC)C(=O)OC)ccc31)[C@H](c1ccc(OCCO)cc1)N1[C@H](c3ccccc3)[C@H](c3ccccc3)OC(=O)[C@H]1[C@@H]2C(=O)Nc1nc2ccccc2s1 | -0.86 | 0.575 (inactive) | -0.0077 | 0.15 | 0.405 | 0.221 | -0.157 | 1.31 | 0.219 | 1.11
2 | [N-]=[N+]=NCc1ccccc1[C@H]1OC(c2ccc(OCCCO)cc2)=N[C@@]1(Cc1ccccc1)C(=O)NCCN1CCOCC1 | 0.985 | 0.0851 (inactive) | 0.576 | -0.0531 | 0.696 | 2.61 | 0.961 | 1.3 | 0.104 | 1.12
3 | COCCOC(=O)N1C(=O)[C@@]2(c3cc(C#CCNC(N)=O)ccc31)[C@H](c1ccc(OCCO)cc1)N1[C@H](c3ccccc3)[C@H](c3ccccc3)OC(=O)[C@H]1[C@@H]2C(=O)NC[C@H](O)c1ccccc1 | 0.633 | -0.524 (inactive) | 0.206 | -0.013 | 0.225 | 0.0755 | 0.442 | 1.29 | 0.84 | 1.14
4 | C=C(COC)C(=O)CC[C@@H](OC(=O)c1cccnc1)c1ccccc1OCCO | -0.726 | 0.245 (inactive) | 0.0237 | -0.0681 | 0.758 | 0.105 | -0.377 | -0.356 | 0.349 | 0.484
5 | C=C(C(=O)CC[C@@H](OC(=O)c1ccccc1-c1ccccc1C(=O)O)c1ccccc1OCCO)C(C)C | 0.287 | -0.28 (inactive) | -0.0111 | -0.108 | 0.734 | 0.418 | 0.175 | 1.21 | 0.935 | 0.866
6 | COCC(=C=CC[C@@H](O)c1cccc(OCCO)c1)CCO | 0.682 | 0.0124 (inactive) | -0.0293 | 0.011 | 0.708 | 0.562 | 1.41 | 0.381 | -0.325 | 0.856
7 | CCOC(=O)C1=CC[C@@H](c2ccccc2)N(S(=O)(=O)c2ccc(C)cc2)[C@H]1c1cccc(OC)c1 | 0.909 | 1.15 (inactive) | 0.199 | 0.137 | 0.422 | 0.899 | 0.0214 | 1.06 | -0.0412 | 0.913
8 | [N-]=[N+]=NCc1ccccc1C[C@@]1(C(=O)N2CCCCC2)N=C(c2ccc(OCCCO)cc2)O[C@@H]1c1ccccc1CN=[N+]=[N-] | 0.36 | 0.569 (inactive) | 0.0435 | 0.0515 | 0.711 | 1.81 | 1.06 | 1.08 | -1.07 | 1.09
9 | CS(=O)(=O)CCOC(=O)C1=CC(CCCO)=CC(C2CC2)N(Cc2cccc(OC(F)(F)F)c2)C=C1C(=O)OCCS(C)(=O)=O (stereo not given) | 0.42 | 3.23 (inactive) | 0.0311 | -0.133 | 0.751 | 1.16 | -0.0318 | 1.33 | -0.316 | 0.244
10 | C=C(CCCC)C(=O)CC[C@@H](OC(=O)c1cccnc1)c1ccc(OCCO)cc1 | -0.409 | 0.97 (inactive) | -0.0144 | -0.0357 | 0.718 | 0.719 | 0.488 | 0.947 | 0.894 | 0.239
11 | COCC1C2CC[C@H]3C(OCc4ccc(OC)cc4)OC[C@]4(C)[C@H]3C2=C(CN4C(=O)OC(C)(C)C)[C@H](C)C1COC (stereo not given in full) | 1 | 0.709 (inactive) | 0.249 | -0.182 | 0.796 | 2.82 | 0.534 | 1.3 | -0.355 | 1.15
